Source: PubChem BioAssay
NPC1 prom act: qHTS Assay for NPC1 Promoter Activators; Potency, µM (top dose mostly 9.22 µM), hits mostly activators; AID 485313, 2010; Huh7 NPC1 promoter luciferase reporter, 24 h; actives 2.4% (n = 320,000); also: nearly all actives have a fitted effect of over 60% in size
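Luminescence from an NPC1 promoter-driven luciferase reporter in stably transfected Huh7 cells was measured after 24 h compound treatment at 37 °C, followed by 10 min ambient incubation with luciferase detection reagent.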
ELG1 genotoxic: qHTS screen for small molecules that induce genotoxicity in human embryonic kidney (HEK293T) cells expressing luciferase-tagged ELG1. HEK293T ELG1-luciferase reporter, luminescence, 16 h. Potency, µM (series often up to 46 µM), actives largely listed as activators. actives 1.3% (n = 330,000). AID 504466, 2011; also: nearly all actives have a fitted effect of over 60% in size
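Screening used a luciferase reporter fused to human ELG1 in HEK293T cells. Luminescence was read on a CCD plate imager after 16 hr exposure and 30 min ONE-Glo incubation.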
ELG1 DNA repair: qHTS screen for small molecules that inhibit ELG1-dependent DNA repair in human embryonic kidney (HEK293T) cells expressing luciferase-tagged ELG1 | HEK293T ELG1-luciferase reporter, luminescence, 16 h; DNA damage induced by 5-fluorouridine | actives 2.3% (n = 330,000) | Potency, µM (doses to about 46.1 µM), usual class: inhibitors | AID 504467, 2011; also: nearly all actives have a fitted effect of over 55% in size
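Quantitative HTS, concentration-response format. 2,000 cells/well co-treated with 5-fluorouridine and compound, 16 hr in 5% CO2 at 37 °C; ONE-Glo luminescence read after 30 min.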
SMN2 splice enh: qHTS Assay for Enhancers of SMN2 Splice Variant Expression; actives 2.8% (n = 210,000); AID 1458, 2008; Potency, µM (titrated, usually from 46.1 µM), hits mostly activators; HEK293 SMN2-luciferase splicing reporter, luminescence, 30-36 h; also: nearly all actives have a fitted effect of over 55% in size
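HEK293 cells carry an SMN2 minigene-luciferase reporter in which exon 7 inclusion puts luciferase in frame. Cells were seeded at 2000 cells/well, attached for 10-12 hours, then exposed to compounds for 30-36 hours at 37C before ONE-Glo luminescence.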
Rab9 prom act: qHTS Assay for Rab9 Promoter Activators; Huh7 Rab9 promoter-luciferase reporter, luminescence, 24 h; Potency, µM (doses to about 9.22 µM), most hits filed as activators; actives 2.8% (n = 320,000); also: nearly all actives have a fitted effect of over 60% in size
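Steps: seed 1500 Huh7 Rab9-luc cells per well, rest 2 h at 37 °C; add compound in DMSO; incubate 24 h; add luciferase reagent, 10 min ambient; read luminescence.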
FLuc modulator: qHTS profiling assay for firefly luciferase inhibitor/activator using purifed enzyme and Km concentrations of substrates (counterscreen for miR-21 project); purified FLuc, Km substrates, luminescence inhibition; actives 6.9% (n = 360,000); Potency, µM (titrated, usually from 57.5 µM), most hits filed as inhibitors; AID 588342, 2011; also: nearly all actives have a fitted effect of over 55% in size
Target sequence (P08659 whole entry, looked up): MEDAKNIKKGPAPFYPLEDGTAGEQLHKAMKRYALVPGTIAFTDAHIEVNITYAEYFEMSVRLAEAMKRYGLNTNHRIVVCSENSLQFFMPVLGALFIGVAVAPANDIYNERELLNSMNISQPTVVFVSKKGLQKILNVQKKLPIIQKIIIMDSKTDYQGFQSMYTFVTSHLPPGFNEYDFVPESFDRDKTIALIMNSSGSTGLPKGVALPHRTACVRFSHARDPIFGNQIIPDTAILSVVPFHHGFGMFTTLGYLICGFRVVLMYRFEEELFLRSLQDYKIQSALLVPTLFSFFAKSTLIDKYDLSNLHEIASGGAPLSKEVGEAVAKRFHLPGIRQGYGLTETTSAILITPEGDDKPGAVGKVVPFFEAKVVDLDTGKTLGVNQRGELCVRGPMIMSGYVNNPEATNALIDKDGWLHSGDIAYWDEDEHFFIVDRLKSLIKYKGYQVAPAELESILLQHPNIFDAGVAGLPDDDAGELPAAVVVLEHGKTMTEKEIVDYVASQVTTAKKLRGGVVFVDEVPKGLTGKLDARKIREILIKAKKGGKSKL
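Purified P. pyralis luciferase, 10 nM final, with Km-level 10 uM D-luciferin and 10 uM ATP in 50 mM Tris acetate pH 7.5, 10 mM Mg acetate, 0.01% Tween-20, 0.05% BSA; 6-point qHTS titration about 60 µM downward; luminescence read.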
Each line names hits and unclear results; the compound was inactive in the other large screens. Only some compounds are listed: those with a hit (about 9.3% of all), similar ones and a draw of the others. Calls follow the shape of the dose curve; as a rule, active = well fitted curve in the direction sought with a large enough effect; inconclusive = small, poorly fitted or top-dose-only effect, or another doubt; inactive = no such curve, though single readings can be large; an effect the other way counts as inactive or inconclusive.

O=C(/C=C/c1ccccc1)N1CCC(c2ccccc2)C1 (stereo unspecified)	NPC1 prom act 3.2µM, ELG1 genotoxic 6.5µM, ELG1 DNA repair inconclusive, SMN2 splice enh 11µM, Rab9 prom act 1.6µM, FLuc modulator 4.8µM
COCC(C)NC(=O)c1cc(-c2cccc(OC)c2)on1 (stereo unspecified)	NPC1 prom act inconclusive, ELG1 genotoxic inconclusive, ELG1 DNA repair inconclusive, SMN2 splice enh inconclusive, Rab9 prom act 2.2µM, FLuc modulator inconclusive
CCOc1ccc2nc(Cl)c(CN(C(=O)c3cnccn3)C3CCCC3)cc2c1	ELG1 DNA repair 14.6µM
O=C(/C=C/c1ccccc1)N1CCN(c2ccccn2)CC1	ELG1 DNA repair inconclusive, FLuc modulator inconclusive
CN(C)c1nc(NCc2ccccc2)nc(N/N=C/c2ccc(Br)cc2)n1	none
CCOC(=O)c1cnc2c(ccc3ccccc32)c1N	NPC1 prom act 1.6µM, ELG1 genotoxic 8.2µM, ELG1 DNA repair inconclusive, Rab9 prom act 1.1µM, FLuc modulator inconclusive (no result: SMN2 splice enh)
Cc1ccc(C(=O)Nc2cccc(N3C(=O)C4CCC(C)CC4C3=O)c2)cc1 (stereo unspecified)	FLuc modulator 7.6µM (no result: SMN2 splice enh)
Cc1nc(SCC(=O)NC2CCS(=O)(=O)C2)c(C#N)c(C)c1C (stereo unspecified)	none (no result: SMN2 splice enh)
COc1ccc(CCNc2oc(COc3ccc(Br)cc3)nc2C#N)cc1OC	ELG1 DNA repair 21µM
CCOC(=O)c1c(N)sc(C(=O)Nc2ccc3c(c2)OCO3)c1C	NPC1 prom act 0.32µM, ELG1 genotoxic 0.37µM, ELG1 DNA repair inconclusive, Rab9 prom act 0.1µM, FLuc modulator 0.43µM
Cc1c(O)ccc(/C(Cc2ccc3ccccc3n2)=N\N)c1O	ELG1 DNA repair inconclusive, FLuc modulator 15µM (no result: SMN2 splice enh)
CCCOc1ccc(C(=O)Nc2ccc3c(c2)OCO3)cc1	NPC1 prom act 1µM, ELG1 genotoxic 2.3µM, ELG1 DNA repair inconclusive, Rab9 prom act 2.8µM, FLuc modulator 2.1µM (no result: SMN2 splice enh)
O=C(NC1CCCCC1)c1ccc(Cn2c(SCc3cccc(F)c3)nc3cccnc32)cc1	none (no result: NPC1 prom act, ELG1 genotoxic, ELG1 DNA repair, SMN2 splice enh, Rab9 prom act)
Nc1nc(-c2ccc3c(c2)CCO3)cs1	ELG1 DNA repair inconclusive, SMN2 splice enh 10µM, Rab9 prom act inconclusive, FLuc modulator inconclusive
CC(=O)N1CCc2cc(S(=O)(=O)CCC(=O)N3CCN(c4ccccc4F)CC3)ccc21	none
O=C(O)CN1C(=O)/C(=C\c2ccc(OC(=O)c3ccco3)cc2)SC1=S	FLuc modulator 7.6µM (no result: SMN2 splice enh)
CN(/N=C/C=C/c1ccccc1)c1cc(=O)n(C)c(=O)[nH]1	ELG1 DNA repair inconclusive
O=C(CNc1ccc2ccccc2c1)N/N=C/c1ccc(C(=O)O)cc1	FLuc modulator 27µM
O=C(Nc1ccncc1)c1ccc2c(c1)C(=O)N(CC1CCCO1)C2=O (stereo unspecified)	none
Cc1cccc(C)c1NC(=O)c1ccc(N2CCCC2=O)cc1	none (no result: SMN2 splice enh)
O=C(Cc1ccccc1F)Nc1ccc(SC(F)F)cc1	NPC1 prom act 4µM, ELG1 genotoxic inconclusive, ELG1 DNA repair inconclusive, SMN2 splice enh 13µM, Rab9 prom act 1.6µM, FLuc modulator 5.4µM
CC(C)c1ccc(CNc2ccc([N+](=O)[O-])cn2)cc1	NPC1 prom act inconclusive, ELG1 genotoxic inconclusive, ELG1 DNA repair inconclusive, SMN2 splice enh 16µM, Rab9 prom act inconclusive, FLuc modulator 9.5µM
N#C/C(=N\Nc1ccccc1[N+](=O)[O-])C(=N)N1CCCCC1	NPC1 prom act 0.56µM, ELG1 genotoxic inconclusive, ELG1 DNA repair inconclusive, SMN2 splice enh 3.2µM, Rab9 prom act 0.28µM, FLuc modulator 2.4µM
Cc1ccc(N(CC(N)=O)C2SC(=O)N(Cc3ccccc3)C2=O)cc1 (stereo unspecified)	none (no result: SMN2 splice enh)
Cc1ccccc1OCC(=O)OCC(=O)c1ccc(OCc2ccccc2)cc1	NPC1 prom act inconclusive, ELG1 genotoxic inconclusive, ELG1 DNA repair inconclusive, SMN2 splice enh 14µM, Rab9 prom act inconclusive
